# Experiments:
# Experiment in all cases: DAPPL (digital affinity profiling via proximity ligation, sequencing); 10 mM Tris-HCl pH 7.5, 50 mM NaCl, 1 mM DTT, 4% glycerol, room temperature, 30 min; GST-TFs on glutathione beads, 16-mer random dsDNA library, 0.1% formaldehyde crosslink after washing; high values mean tight binding
# FEV = biological target: T1, FEV (Homo sapiens, UniProt Q99581 1-238); details: protein: recombinant; tags: N-terminal GST; dsDNA, one strand shown
# T1 sequence: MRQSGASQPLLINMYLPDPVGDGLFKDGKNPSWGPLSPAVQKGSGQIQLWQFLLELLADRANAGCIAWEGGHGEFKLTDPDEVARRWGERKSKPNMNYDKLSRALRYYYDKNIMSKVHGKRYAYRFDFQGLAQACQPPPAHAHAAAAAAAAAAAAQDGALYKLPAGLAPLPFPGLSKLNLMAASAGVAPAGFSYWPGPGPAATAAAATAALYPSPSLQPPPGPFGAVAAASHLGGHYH
# Procedure, shortened: (§1)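 In yeast, human transcription factors were expressed with a GST fusion, then pulled down on glutathione beads and given DNA barcodes. Pooled with a tag-only sample, they were exposed to 200 nmole of a 16-mer random double-stranded DNA library (Tris/NaCl/DTT/glycerol buffer, room temperature, 30 min), washed, crosslinked with 0.1% formaldehyde, proximity-ligated using BsaI/T4 ligase for 1 h at 37 °C, PCR-amplified and read on an Illumina NextSeq500. Each hexamer's frequency of reads for a factor, divided by the matching frequency for the tag-only sample, gives the binding signal.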
# ETV5 = ETV5 (Homo sapiens, UniProt P41161 1-510); details: protein: recombinant; tags: N-terminal GST; dsDNA, one strand shown
# Procedure, shortened: as §1
# HSF1 = HSF1 (Homo sapiens, UniProt Q00613 1-529); details: protein: recombinant; tags: N-terminal GST; chain copies: 3; dsDNA, one strand shown
# Procedure, shortened: as §1
# SPIC = biological target: T2, SPIC (Homo sapiens, UniProt Q8N5J4 1-248); details: protein: recombinant; tags: N-terminal GST; dsDNA, one strand shown
# T2 sequence: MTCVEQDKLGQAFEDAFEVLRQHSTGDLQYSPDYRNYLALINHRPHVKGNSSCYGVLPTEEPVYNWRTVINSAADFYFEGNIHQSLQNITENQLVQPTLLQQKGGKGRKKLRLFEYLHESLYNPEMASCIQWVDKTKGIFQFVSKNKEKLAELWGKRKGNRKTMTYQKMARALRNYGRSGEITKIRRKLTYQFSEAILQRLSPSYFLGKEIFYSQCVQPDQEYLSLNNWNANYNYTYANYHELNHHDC
# Procedure, shortened: as §1
# ELF4 = ELF4 (Homo sapiens, UniProt Q99607 1-663); details: protein: recombinant; tags: N-terminal GST; dsDNA, one strand shown
# Procedure, shortened: as §1
# ELK4 = biological target: T3, ELK4 (Homo sapiens, UniProt P28324-2 1-405); details: protein: recombinant; tags: N-terminal GST; dsDNA, one strand shown
# T3 sequence: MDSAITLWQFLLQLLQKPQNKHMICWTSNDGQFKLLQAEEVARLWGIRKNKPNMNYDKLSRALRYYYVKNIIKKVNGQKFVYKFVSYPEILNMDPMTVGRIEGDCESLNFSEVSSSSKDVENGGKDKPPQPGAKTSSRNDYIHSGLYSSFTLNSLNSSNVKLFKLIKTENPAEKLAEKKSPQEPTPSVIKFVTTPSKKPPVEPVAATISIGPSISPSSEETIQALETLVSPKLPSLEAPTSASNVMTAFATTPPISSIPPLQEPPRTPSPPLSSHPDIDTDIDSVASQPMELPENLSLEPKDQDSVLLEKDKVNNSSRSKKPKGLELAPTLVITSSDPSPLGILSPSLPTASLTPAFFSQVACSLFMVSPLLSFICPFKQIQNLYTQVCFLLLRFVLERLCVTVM
# Procedure, shortened: as §1
# ETV2 = biological target: T4, ETV2 (Homo sapiens, UniProt O00321 1-342); details: protein: recombinant; tags: N-terminal GST; dsDNA, one strand shown
# T4 sequence: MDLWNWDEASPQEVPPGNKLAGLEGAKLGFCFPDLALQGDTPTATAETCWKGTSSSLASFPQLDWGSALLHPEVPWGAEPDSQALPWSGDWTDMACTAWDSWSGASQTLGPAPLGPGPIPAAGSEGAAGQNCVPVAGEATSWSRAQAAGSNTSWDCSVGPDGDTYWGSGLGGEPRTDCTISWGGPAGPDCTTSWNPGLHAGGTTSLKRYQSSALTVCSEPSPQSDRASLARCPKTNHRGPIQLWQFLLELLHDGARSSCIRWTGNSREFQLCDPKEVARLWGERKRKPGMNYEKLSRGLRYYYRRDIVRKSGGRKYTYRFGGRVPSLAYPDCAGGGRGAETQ
# Procedure, shortened: as §1
# ELF3 = biological target: T5, ELF3 (Homo sapiens, UniProt P78545 1-371); details: protein: recombinant; tags: N-terminal GST; dsDNA, one strand shown
# T5 sequence: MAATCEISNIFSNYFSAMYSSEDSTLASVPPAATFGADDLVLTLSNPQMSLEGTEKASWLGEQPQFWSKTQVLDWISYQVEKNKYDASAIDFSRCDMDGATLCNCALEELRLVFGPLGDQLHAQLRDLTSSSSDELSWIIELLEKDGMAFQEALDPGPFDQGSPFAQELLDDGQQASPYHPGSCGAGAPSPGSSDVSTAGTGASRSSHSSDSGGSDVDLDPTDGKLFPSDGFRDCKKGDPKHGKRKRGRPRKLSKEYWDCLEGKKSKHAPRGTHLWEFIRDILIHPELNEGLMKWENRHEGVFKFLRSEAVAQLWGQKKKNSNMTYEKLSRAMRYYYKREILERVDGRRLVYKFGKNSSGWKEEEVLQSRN
# Procedure, shortened: as §1
# ETV1 = ETV1 (Homo sapiens, UniProt P50549 1-477); details: protein: recombinant; tags: N-terminal GST; dsDNA, one strand shown
# Procedure, shortened: as §1
# ERF = biological target: T6, ERF (Homo sapiens, UniProt P50548 1-548); details: protein: recombinant; tags: N-terminal GST; dsDNA, one strand shown
# T6 sequence: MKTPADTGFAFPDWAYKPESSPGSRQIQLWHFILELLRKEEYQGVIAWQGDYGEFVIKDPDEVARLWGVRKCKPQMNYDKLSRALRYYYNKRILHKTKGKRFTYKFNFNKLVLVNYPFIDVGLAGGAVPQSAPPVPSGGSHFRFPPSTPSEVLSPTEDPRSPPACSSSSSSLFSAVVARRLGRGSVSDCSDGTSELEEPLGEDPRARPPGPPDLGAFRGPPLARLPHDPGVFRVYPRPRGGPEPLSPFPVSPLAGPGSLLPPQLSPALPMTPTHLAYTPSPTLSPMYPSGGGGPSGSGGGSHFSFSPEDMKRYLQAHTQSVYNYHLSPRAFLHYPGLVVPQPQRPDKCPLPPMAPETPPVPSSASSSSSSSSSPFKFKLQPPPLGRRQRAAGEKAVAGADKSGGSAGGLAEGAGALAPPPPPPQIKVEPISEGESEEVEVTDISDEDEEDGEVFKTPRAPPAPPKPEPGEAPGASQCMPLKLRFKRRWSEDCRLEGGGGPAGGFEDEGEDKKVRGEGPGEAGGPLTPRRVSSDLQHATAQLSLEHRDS
# Procedure, shortened: as §1
# ETV3L = biological target: T7, ETV3L (Homo sapiens, UniProt Q6ZN32 1-361); details: protein: recombinant; tags: N-terminal GST; dsDNA, one strand shown
# T7 sequence: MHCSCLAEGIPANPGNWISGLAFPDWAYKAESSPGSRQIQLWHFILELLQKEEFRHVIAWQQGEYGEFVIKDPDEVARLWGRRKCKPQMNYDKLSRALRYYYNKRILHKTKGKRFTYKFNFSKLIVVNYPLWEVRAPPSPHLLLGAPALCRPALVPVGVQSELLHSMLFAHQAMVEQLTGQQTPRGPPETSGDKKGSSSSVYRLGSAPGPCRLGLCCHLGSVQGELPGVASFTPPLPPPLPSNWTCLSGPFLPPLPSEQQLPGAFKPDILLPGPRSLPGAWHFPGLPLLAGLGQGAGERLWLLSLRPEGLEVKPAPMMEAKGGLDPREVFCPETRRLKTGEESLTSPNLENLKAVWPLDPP
# Procedure, shortened: as §1
# ETS2 = biological target: T8, ETS2 (Homo sapiens, UniProt P15036 1-469); details: protein: recombinant; tags: N-terminal GST; dsDNA, one strand shown
# T8 sequence: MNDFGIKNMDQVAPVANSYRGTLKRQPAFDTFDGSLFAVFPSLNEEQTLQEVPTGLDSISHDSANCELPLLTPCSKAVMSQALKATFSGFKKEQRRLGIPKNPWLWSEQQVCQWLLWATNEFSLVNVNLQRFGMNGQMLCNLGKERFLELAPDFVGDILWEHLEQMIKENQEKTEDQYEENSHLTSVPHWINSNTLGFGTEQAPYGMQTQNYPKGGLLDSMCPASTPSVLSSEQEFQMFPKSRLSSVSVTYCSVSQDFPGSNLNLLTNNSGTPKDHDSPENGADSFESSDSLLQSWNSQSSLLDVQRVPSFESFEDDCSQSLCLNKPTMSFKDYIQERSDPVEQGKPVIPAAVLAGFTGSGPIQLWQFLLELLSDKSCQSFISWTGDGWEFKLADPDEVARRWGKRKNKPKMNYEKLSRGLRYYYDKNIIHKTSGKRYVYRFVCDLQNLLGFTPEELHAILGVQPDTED
# Procedure, shortened: as §1
# SPDEF = biological target: T9, SPDEF (Homo sapiens, UniProt O95238 1-335); details: protein: recombinant; tags: N-terminal GST; dsDNA, one strand shown
# T9 sequence: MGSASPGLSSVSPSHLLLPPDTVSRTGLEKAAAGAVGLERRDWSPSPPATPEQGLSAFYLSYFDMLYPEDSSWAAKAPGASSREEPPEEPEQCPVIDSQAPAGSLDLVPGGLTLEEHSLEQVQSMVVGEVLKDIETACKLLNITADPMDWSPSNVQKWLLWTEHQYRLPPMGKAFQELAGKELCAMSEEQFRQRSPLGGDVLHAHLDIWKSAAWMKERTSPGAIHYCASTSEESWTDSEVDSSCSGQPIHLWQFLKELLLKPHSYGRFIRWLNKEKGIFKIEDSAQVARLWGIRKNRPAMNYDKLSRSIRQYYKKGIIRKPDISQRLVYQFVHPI
# Procedure, shortened: as §1
# ETV7 = biological target: T10, ETV7 (Homo sapiens, UniProt Q9Y603 1-341); details: protein: recombinant; tags: N-terminal GST; dsDNA, one strand shown
# T10 sequence: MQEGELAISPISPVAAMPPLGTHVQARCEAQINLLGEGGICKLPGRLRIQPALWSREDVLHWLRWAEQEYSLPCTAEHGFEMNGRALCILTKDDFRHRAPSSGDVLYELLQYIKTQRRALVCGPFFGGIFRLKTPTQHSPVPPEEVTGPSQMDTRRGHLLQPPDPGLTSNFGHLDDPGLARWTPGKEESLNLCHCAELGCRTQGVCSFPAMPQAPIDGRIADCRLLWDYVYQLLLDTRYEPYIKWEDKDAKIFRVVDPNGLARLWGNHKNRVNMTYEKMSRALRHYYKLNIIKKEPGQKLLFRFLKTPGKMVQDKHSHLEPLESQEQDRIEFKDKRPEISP
# Procedure, shortened: as §1
# ELF5 = biological target: T11, ELF5 (Homo sapiens, UniProt Q9UKW6-2 1-255); details: protein: recombinant; tags: N-terminal GST; dsDNA, one strand shown
# T11 sequence: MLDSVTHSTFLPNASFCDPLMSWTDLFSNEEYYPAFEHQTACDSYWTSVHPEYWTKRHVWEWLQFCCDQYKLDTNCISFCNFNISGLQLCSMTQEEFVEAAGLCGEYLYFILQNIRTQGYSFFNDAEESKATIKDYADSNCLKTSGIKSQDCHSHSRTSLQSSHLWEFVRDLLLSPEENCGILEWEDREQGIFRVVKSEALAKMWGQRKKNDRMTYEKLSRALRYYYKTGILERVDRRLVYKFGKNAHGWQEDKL
# Procedure, shortened: as §1
# ETV3 = biological target: T12, ETV3 (Homo sapiens, UniProt P41162-2 1-143); details: protein: recombinant; tags: N-terminal GST; dsDNA, one strand shown
# T12 sequence: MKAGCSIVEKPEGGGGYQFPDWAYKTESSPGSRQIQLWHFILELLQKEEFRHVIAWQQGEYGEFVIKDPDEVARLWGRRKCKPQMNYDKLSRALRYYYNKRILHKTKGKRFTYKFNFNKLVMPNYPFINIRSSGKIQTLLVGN
# Procedure, shortened: as §1
# ETV6 = ETV6 (Homo sapiens, UniProt P41212 1-452); details: protein: recombinant; tags: N-terminal GST; dsDNA, one strand shown
# Procedure, shortened: as §1
# ELF4, sequence (Q99607 whole entry): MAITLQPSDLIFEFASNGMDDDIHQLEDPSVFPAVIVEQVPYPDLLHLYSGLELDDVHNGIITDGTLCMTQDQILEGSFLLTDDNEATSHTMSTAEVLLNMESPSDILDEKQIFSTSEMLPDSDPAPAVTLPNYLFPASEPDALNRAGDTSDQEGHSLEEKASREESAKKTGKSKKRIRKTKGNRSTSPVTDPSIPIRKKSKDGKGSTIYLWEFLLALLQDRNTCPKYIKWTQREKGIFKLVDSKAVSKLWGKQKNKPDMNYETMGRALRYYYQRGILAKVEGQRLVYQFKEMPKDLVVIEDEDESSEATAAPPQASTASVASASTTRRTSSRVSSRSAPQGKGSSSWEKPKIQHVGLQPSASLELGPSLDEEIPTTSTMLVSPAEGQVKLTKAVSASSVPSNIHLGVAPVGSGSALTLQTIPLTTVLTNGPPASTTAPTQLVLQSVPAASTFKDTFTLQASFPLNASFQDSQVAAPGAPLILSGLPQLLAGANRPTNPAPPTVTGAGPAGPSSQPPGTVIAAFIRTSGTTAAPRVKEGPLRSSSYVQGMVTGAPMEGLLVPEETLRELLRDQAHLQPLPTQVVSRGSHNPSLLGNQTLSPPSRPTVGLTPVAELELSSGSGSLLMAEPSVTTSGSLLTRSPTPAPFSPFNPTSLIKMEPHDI
# ETV5, sequence (P41161 whole entry): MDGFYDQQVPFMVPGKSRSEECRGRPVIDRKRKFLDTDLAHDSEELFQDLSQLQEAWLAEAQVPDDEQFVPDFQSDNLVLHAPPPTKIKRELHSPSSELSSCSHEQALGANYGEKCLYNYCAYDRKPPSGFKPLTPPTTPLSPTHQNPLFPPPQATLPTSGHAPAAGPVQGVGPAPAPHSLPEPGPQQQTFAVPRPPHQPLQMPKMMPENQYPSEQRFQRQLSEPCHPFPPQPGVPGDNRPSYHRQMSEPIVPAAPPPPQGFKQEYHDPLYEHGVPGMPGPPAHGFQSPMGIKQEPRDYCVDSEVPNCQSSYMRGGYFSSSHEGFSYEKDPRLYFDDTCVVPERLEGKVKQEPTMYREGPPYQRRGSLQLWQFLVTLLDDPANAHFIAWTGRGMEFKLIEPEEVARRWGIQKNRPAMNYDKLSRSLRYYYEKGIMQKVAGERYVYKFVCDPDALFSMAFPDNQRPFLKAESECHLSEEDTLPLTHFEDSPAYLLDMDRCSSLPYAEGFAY
# ETV1, sequence (P50549 whole entry): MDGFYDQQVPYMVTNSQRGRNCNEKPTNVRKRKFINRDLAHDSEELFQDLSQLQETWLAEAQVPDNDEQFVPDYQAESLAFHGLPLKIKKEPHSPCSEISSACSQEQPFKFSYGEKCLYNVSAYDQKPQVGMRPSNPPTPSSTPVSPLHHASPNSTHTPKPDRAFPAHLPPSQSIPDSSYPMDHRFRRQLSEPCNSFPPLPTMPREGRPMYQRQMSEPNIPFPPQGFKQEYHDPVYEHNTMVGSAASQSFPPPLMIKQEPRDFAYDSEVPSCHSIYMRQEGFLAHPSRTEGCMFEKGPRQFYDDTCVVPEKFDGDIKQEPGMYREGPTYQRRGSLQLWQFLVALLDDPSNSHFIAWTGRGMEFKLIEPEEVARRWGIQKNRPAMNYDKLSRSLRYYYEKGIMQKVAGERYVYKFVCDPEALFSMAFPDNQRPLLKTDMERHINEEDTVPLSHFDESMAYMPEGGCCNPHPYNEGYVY
# HSF1, sequence (Q00613 whole entry): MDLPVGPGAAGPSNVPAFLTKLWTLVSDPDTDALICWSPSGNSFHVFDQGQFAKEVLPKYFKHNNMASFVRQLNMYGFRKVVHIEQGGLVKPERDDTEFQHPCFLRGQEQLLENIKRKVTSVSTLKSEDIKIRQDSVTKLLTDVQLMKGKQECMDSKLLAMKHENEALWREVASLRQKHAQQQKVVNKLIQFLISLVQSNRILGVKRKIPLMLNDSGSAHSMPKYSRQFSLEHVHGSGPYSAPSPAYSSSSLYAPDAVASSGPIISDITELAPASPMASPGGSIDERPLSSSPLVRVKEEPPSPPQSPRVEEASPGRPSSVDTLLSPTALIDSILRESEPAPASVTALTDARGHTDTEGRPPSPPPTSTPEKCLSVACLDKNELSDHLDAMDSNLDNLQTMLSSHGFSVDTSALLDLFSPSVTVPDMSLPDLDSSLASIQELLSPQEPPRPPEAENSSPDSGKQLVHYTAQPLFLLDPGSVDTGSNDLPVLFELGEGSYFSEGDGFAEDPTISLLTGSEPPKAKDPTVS
# ETV6, sequence (P41212 whole entry): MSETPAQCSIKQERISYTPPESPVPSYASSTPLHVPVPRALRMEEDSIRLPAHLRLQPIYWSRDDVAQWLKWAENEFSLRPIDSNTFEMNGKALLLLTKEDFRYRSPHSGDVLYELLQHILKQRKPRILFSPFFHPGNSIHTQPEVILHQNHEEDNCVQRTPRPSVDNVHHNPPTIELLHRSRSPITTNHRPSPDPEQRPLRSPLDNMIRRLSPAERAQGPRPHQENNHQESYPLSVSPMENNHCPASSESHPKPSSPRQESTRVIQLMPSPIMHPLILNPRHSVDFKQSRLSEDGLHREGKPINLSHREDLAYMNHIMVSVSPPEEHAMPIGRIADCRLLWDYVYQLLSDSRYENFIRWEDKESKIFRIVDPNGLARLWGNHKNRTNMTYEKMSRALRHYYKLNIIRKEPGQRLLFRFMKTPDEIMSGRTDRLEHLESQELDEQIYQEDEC
sequence,measurement,setting,value
CGTCCT,binding signal,FEV,"1.38 fold enrichment (6-mer frequency, TF over GST control)"
same,binding signal,ETV5,"1.32 fold enrichment (6-mer frequency, TF over GST control)"
same,binding signal,HSF1,"1.08 fold enrichment (6-mer frequency, TF over GST control)"
same,binding signal,SPIC,"1.27 fold enrichment (6-mer frequency, TF over GST control)"
same,binding signal,ELF4,"1.44 fold enrichment (6-mer frequency, TF over GST control)"
same,binding signal,ELK4,"1.4 fold enrichment (6-mer frequency, TF over GST control)"
same,binding signal,ETV2,"1.66 fold enrichment (6-mer frequency, TF over GST control)"
same,binding signal,ELF3,"1.31 fold enrichment (6-mer frequency, TF over GST control)"
same,binding signal,ETV1,"1.24 fold enrichment (6-mer frequency, TF over GST control)"
same,binding signal,ERF,"1.41 fold enrichment (6-mer frequency, TF over GST control)"
same,binding signal,ETV3L,"1.31 fold enrichment (6-mer frequency, TF over GST control)"
same,binding signal,ETS2,"1.28 fold enrichment (6-mer frequency, TF over GST control)"
same,binding signal,SPDEF,"1.56 fold enrichment (6-mer frequency, TF over GST control)"
same,binding signal,ETV7,"1.45 fold enrichment (6-mer frequency, TF over GST control)"
same,binding signal,ELF5,"1.56 fold enrichment (6-mer frequency, TF over GST control)"
same,binding signal,ETV3,"1.53 fold enrichment (6-mer frequency, TF over GST control)"
same,binding signal,ETV6,"1.47 fold enrichment (6-mer frequency, TF over GST control)"

# — article PMC7862700, “An all-to-all approach to the identification of sequence-specific readers for epigenetic DNA modifications on cytosine”
